About 11,000 (3.1%) of roughly 360,000 compounds were called active. Inconclusive results (about 4%) are left out. The call rests on the fitted dose curve; in most records, active means well fitted inhibition curve with a large enough effect; inconclusive means small, poorly fitted or top-dose-only effect; inactive means no such curve, though single readings can be large or run the other way. Only a selection was taken, and actives are over-represented in it overall.
On the % scale 0 is the no-effect control and ±100 the full control effect; potency means the concentration at half of the fitted maximal effect.

The target of the test is Schistosoma mansoni thioredoxin glutathione reductase (TGR) (UniProt Q962Y6). Nature of the test: qHTS Assay for the Inhibitors of Schistosoma Mansoni Peroxiredoxins. Further: nearly all actives have a fitted effect of over 60% in size. Conditions: purified TGR, DTNB reduction, TNB absorbance 405 nm; series mostly up to 114 µM; activity change, negative = inhibition: at the top concentration. The essentials:
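Kinetic colorimetric format: TGR-catalysed, NADPH-driven DTNB reduction monitored via TNB absorbance. Enzyme dispensed at 20 nM; compound exposure 15 min at room temperature before reaction start.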
On the technique in general: Quantitative high-throughput screening tests each substance at several concentrations.
Consider `C=CCN(CC=C)CCOc1ccccc1[N+](=O)[O-]`, for which the “activity change, negative = inhibition” value was -4.88% (inactive).

Regarding `Cc1cccc(-n2ccnc2SCC(=O)Nc2cccc3ccccc23)c1C`, the “activity change, negative = inhibition” value is -0.262% (inactive).

Consider `CN(C)CCOC(=O)C(c1ccccc1)C1(O)CCCC1` (stereo unspecified), for which the “activity change, negative = inhibition” value is 8.38% (inactive).

As for `NC(=O)CC[C@@H]1NC(=O)[C@@H]2CCCN2C(=O)c2cc([N+](=O)[O-])cc(F)c2NCCC[C@@H](C(N)=O)NC1=O`, the Potency was 44.7 µM (active).

Consider `COc1ccc(-c2cc(C(=O)Nc3sc4c(c3C(N)=O)CCCC4)no2)cc1`, for which the “activity change, negative = inhibition” value is -10% (inactive).

As to `C=CCC1(CC=C)CCCN1C(=O)CC1C(=O)NCCN1Cc1ccccc1OC` (stereo unspecified), the “activity change, negative = inhibition” value is 5.08% (inactive).

On to `COc1cc(OC)cc(C(=O)Nc2ccc3nc(Nc4cccc(C(F)(F)F)c4)cc(C)c3c2)c1`, for which the “activity change, negative = inhibition” value was 6.99% (inactive).

As to `CCCCc1ccc(NC(=S)NCCCN2CCOCC2)cc1`, the Potency is 50.1 µM (active).

`CC1CCN(C(=O)COC(=O)CCC(=O)c2cccs2)CC1`: the “activity change, negative = inhibition” value is -0.877% (inactive).

As for `COc1cccc(-c2nc3n(n2)C(c2ccccc2Cl)C(C(N)=O)=C(C)N3)c1` (stereo unspecified), the “activity change, negative = inhibition” value was -0.143% (inactive).

For `C=C(C)CNC(=S)Nc1ccc(S(=O)(=O)Nc2cnc3ccccc3n2)cc1`, the Potency is 11.2 µM (active).

On to `CCOC(=O)c1c(C)[nH]c(CCC(=O)NCCCN2CCN(c3cc(C)ccc3C)CC2)c1C`, for which the “activity change, negative = inhibition” value was -6.6% (inactive).

In the case of `O=C(OCC#CCSc1nnc(-c2ccncc2)o1)c1sc2ccccc2c1Cl`, the “activity change, negative = inhibition” value is -26.9% (inactive).

As to `CC(C)CNC(=O)COC(=O)/C=C/c1ccco1`, the “activity change, negative = inhibition” value is -30.1% (inactive).

With `CC1(C)CC(=O)C(N=Nc2ccc(S(=O)(=O)N3CCCCCC3)cc2)=C(O)C1`, the “activity change, negative = inhibition” value is -12% (inactive).

For `Cc1ccc(CN2CCNC(=O)C2CC(=O)NCc2csc(C(C)C)n2)cc1` (stereo unspecified), the “activity change, negative = inhibition” value is -32.4% (inactive).

With `COc1cc(Nc2nc(-c3ccc(OC)c(OC)c3)nc3ccccc23)cc(OC)c1`, the “activity change, negative = inhibition” value is 0.492% (inactive).

For `COc1cc(CN(CC2CCCO2)C(=O)c2ccccc2F)cc(OC)c1OC` (stereo unspecified), the “activity change, negative = inhibition” value was -7.23% (inactive).

`CCc1nn(CCCC(=O)NCc2ccccc2OC)c(=O)c2cc3occc3n12`: the “activity change, negative = inhibition” value is 6.78% (inactive).

Consider `CCOc1ccccc1-c1cc(C(=O)N2CCOCC2)c2ccccc2n1`, for which the “activity change, negative = inhibition” value is 6.44% (inactive).

In the case of `COc1ccc(Cl)cc1NC(=O)c1sc2nc3c(cc2c1N)CN(C)CC3`, the “activity change, negative = inhibition” value was 0.374% (inactive).

On to `Cc1cccc(NC(=O)CSc2ncc(-c3ccccc3)[nH]2)c1C`, for which the “activity change, negative = inhibition” value is 7.09% (inactive).

As for `C=CCNC(=O)CSc1nc2scc(-c3ccco3)c2c(=O)n1CC=C`, the Potency was 39.8 µM (active).

Consider `CCN1CCN(C(=O)C2CCCN(S(=O)(=O)c3ccc(OC)c(OC)c3)C2)CC1` (stereo unspecified), for which the “activity change, negative = inhibition” value is 3.29% (inactive).

Take `O=C(CCCC(=O)N1CCN(c2cccc(Cl)c2)CC1)c1ccccc1`: the “activity change, negative = inhibition” value is 14.1% (inactive).

As to `O=C1C=C(c2ccc(Cl)cc2)C(=O)N1Nc1ccccc1`, the “activity change, negative = inhibition” value was -33.5% (inactive).

Regarding `Cc1ccc(CCNC(=O)c2ccc3c(c2)nc2n3CCC(C)C2)cc1` (stereo unspecified), the “activity change, negative = inhibition” value is -6.81% (inactive).

Consider `COc1ccc(NC(=O)CCNS(=O)(=O)c2ccc3c(c2)CCCC(=O)N3)cc1Cl`, for which the “activity change, negative = inhibition” value was 0.434% (inactive).

For `CCOc1ccc(N(CC)C(=O)c2cc3c(=O)oc4ccccc4c3s2)cc1`, the “activity change, negative = inhibition” value is -10.1% (inactive).

Turning to `COC(=O)c1ccc(COc2ccc(C#N)cc2)o1`, the “activity change, negative = inhibition” value is -7.11% (inactive).

Consider `Cc1c(C(=O)N(C)C)sc2c1c(=O)n(-c1ccc(F)cc1)c(=O)n2CC(=O)N(C)c1ccccc1`, for which the “activity change, negative = inhibition” value was 9.3% (inactive).

For the compound `COc1cccc(C(c2c(O)cc(C)n(Cc3ccco3)c2=O)N2CCN(c3ccccc3)CC2)c1` (stereo unspecified), the Potency is 3.16 µM (active).

`O=C(CSC1CC(=O)N(CCc2ccccc2)C1=O)Nc1ccc(Cl)cc1` (stereo unspecified): the “activity change, negative = inhibition” value was -3.43% (inactive).

Regarding `O=C(OCc1cc(Cl)ccc1OC(F)F)c1cccnc1`, the “activity change, negative = inhibition” value was -4.95% (inactive).

`CCC(=O)N1CCc2cc(S(=O)(=O)NC(C(=O)Nc3ccc(C(C)=O)cc3)C(C)C)ccc21` (stereo unspecified): the “activity change, negative = inhibition” value is -2.24% (inactive).

For `C/C(=C\c1ccccc1)C1NC(=O)c2c(sc3c2CCCC3)N1` (stereo unspecified), the “activity change, negative = inhibition” value was -10.9% (inactive).

For `O=C(NCc1ccco1)c1ccc([N+](=O)[O-])cc1Cl`, the “activity change, negative = inhibition” value was -30.4% (inactive).

For the compound `COc1cc(CN(C(=O)c2ccccc2Br)c2ccccn2)cc(OC)c1OC`, the “activity change, negative = inhibition” value was -0.508% (inactive).

Take `Fc1ccc(-c2ccc(-c3nn4c(-c5ccco5)nnc4s3)o2)cc1`: the Potency was 50.1 µM (active).

`O=C(c1ccc(Cl)s1)N(Cc1nnc(-c2ccccc2Cl)o1)C1CC1`: the “activity change, negative = inhibition” value was -7.47% (inactive).

Turning to `Cc1cc(OC(=O)c2ccc(Cl)cc2)cc(=O)n1C`, the Potency was 44.7 µM (active).

For `O=C(CSc1nc2ccc(Nc3nc(N4CCOCC4)nc(N4CCOCC4)n3)cc2s1)NCc1ccco1`, the “activity change, negative = inhibition” value is -26.5% (inactive).

Take `CCCS(=O)(=O)c1ncc(Cl)c(C(=O)Nc2scc(-c3ccccc3)c2C(=O)OCC)n1`: the Potency was 2 µM (active).

Turning to `O=C(NCC1COc2ccccc2O1)C1(c2ccccc2)CCCC1` (stereo unspecified), the “activity change, negative = inhibition” value was 37% (inactive).

In the case of `COc1ccc(S(=O)(=O)N2CCC(C(=O)N3CCCC3)CC2)cc1C`, the “activity change, negative = inhibition” value was -3.4% (inactive).

With `C[C@@H]1NC(=O)c2cc([N+](=O)[O-])cc(F)c2NCCC[C@@H](C(N)=O)NC(=O)[C@H](CC(N)=O)NC1=O`, the “activity change, negative = inhibition” value is -21.9% (inactive).

For the compound `O=C(NCc1ccco1)C1CCCN(S(=O)(=O)c2cccc3nonc23)C1` (stereo unspecified), the Potency is 22.4 µM (active).

On to `COc1cccc(-c2nnc3n(CCc4ccccc4)c(=O)c4ccccc4n23)c1O`, for which the “activity change, negative = inhibition” value is -7.84% (inactive).

As to `CC1=C(C(=O)OCc2ccc(C)cc2)C(c2c(Cl)cccc2Cl)CC(=O)N1` (stereo unspecified), the “activity change, negative = inhibition” value was -1.29% (inactive).

As for `COc1ccccc1CNC(=O)CCCN1C(=O)NC2(CCCC2)C1=O`, the “activity change, negative = inhibition” value was -11.2% (inactive).

Consider `COc1ccccc1CNC(=O)CCCn1c(=O)c2ccccc2n(CC(=O)Nc2ccc(C)cc2Cl)c1=O`, for which the “activity change, negative = inhibition” value was 6.54% (inactive).

Consider `CCc1ccc(NC(=O)CN2C(=O)CCSc3ccc(S(=O)(=O)N4CCCC4)cc32)cc1`, for which the “activity change, negative = inhibition” value is -1.49% (inactive).

For `CCS(=O)(=O)Nc1ccc(C2=NN(S(=O)(=O)c3ccc(F)cc3)C(c3ccco3)C2)cc1` (stereo unspecified), the Potency was 44.7 µM (active).

Consider `COc1cc(OC)c(N(C)C(=O)c2cc3c(=O)oc4ccccc4c3s2)cc1Cl`, for which the “activity change, negative = inhibition” value is -2.14% (inactive).

For the compound `Cc1nn(CC(=O)O)c(=O)c2cc3cc(F)ccc3n12`, the “activity change, negative = inhibition” value is 4.83% (inactive).

As for `COc1ccc2cc(CCl)c(Cl)nc2c1`, the Potency was 31.6 µM (active).

On to `CCOC(=O)c1c(S(=O)(=O)N2CCCC(C(=O)NCc3ccc(F)cc3)C2)c(C)n(CC)c1C` (stereo unspecified), for which the “activity change, negative = inhibition” value is 2.19% (inactive).

Turning to `Cc1ccc(CNC(=O)C2CCCN2S(=O)(=O)c2ccc3c(c2)C(C)(C)C(=O)N3C)cc1` (stereo unspecified), the “activity change, negative = inhibition” value was 1.2% (inactive).

As to `CC(=O)N(CN1C(=O)C2CC=CCC2C1=O)c1cccc(Cl)c1` (stereo unspecified), the “activity change, negative = inhibition” value was -19.7% (inactive).

Take `O=S(=O)(c1ccccc1)c1nc(-c2ccc(Cl)cc2Cl)oc1N1CCCCC1`: the “activity change, negative = inhibition” value was -2.81% (inactive).

Regarding `COc1ccc(S(=O)(=O)NCC(c2ccc(N(C)C)cc2)N2CCCC2)cc1` (stereo unspecified), the “activity change, negative = inhibition” value is -1.69% (inactive).

For the compound `O=C(NCCc1ccccc1)c1ccc2c(c1)N(Cc1ccc(F)cc1)C(=O)c1ccccc1S2(=O)=O`, the “activity change, negative = inhibition” value is -1.62% (inactive).

As to `NC(=O)C1CCN(C2OC(=O)c3ccccc32)CC1` (stereo unspecified), the “activity change, negative = inhibition” value was -33.1% (inactive).

Turning to `CCCCOC(=O)CNc1nnc(SCC(=O)OCC)[nH]c1=O`, the Potency was 14.1 µM (active).

In the case of `O=C(CSc1oc(-c2ccco2)nc1S(=O)(=O)c1ccc(Cl)cc1)c1ccccc1`, the “activity change, negative = inhibition” value was -4.02% (inactive).

Take `COc1cc(CN2CCC(n3nccc3NC(=O)CCCc3ccccc3)CC2)ccc1O`: the Potency was 44.7 µM (active).

For the compound `O=C(O)c1cc(Cl)c(Cl)cc1C(=O)Nc1cccc2ncccc12`, the “activity change, negative = inhibition” value was 2.58% (inactive).

Consider `Cc1ccc(S(=O)(=O)c2nc(-c3cccs3)oc2N2CCCCC2)cc1`, for which the “activity change, negative = inhibition” value was -26.4% (inactive).

Consider `COc1cc2nc(SCc3ccc(F)cc3)n3nc(CCn4c(C)nc5ccccc54)nc3c2cc1OC`, for which the “activity change, negative = inhibition” value was 4.89% (inactive).

As for `CC(C)(C)c1ccc(C(=O)N2CCC(c3nc(-c4ccc(S(=O)(=O)N5CCCC5)cc4)no3)CC2)cc1`, the “activity change, negative = inhibition” value was 0.494% (inactive).

Turning to `Cc1ccc(-c2nnc(SCC(=O)NCc3ccccc3)nc2-c2ccc(C)cc2)cc1`, the “activity change, negative = inhibition” value is 0.946% (inactive).
